Measured values published in PubChem BioAssay (NCI).
Compounds without any hit were thinned out: in the full panel of roughly 83,000, 20% have a hit.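 For each line, cells grew in 96-well plates with the test compound present at a single concentration for 48 hours.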 A number with no mark means an inactive call. Calls of active or inactive are those of the source. The calls were made as follows: active = growth percent below 10; inactive = the rest.

Columns and labels:
Test in all cases: NCI-60 one-dose screen, 48 h (100 = growth as untreated, 0 = no growth, -100 = all killed)
Details in all cases: 10 µM unless noted
T-47D breast = system: T-47D breast
BT-549 breast = system: BT-549 breast
MDA-MB-435 melanoma = system: MDA-MB-435 melanoma
SW-620 colon = system: SW-620 colon
HCT-116 colon = system: HCT-116 colon
HCC-2998 colon = system: HCC-2998 colon
KM12 colon = system: KM12 colon
MCF7 breast = system: MCF7 breast

| Structure (SMILES) | growth (T-47D breast) | growth (BT-549 breast) | growth (MDA-MB-435 melanoma) | growth (SW-620 colon) | growth (HCT-116 colon) | growth (HCC-2998 colon) | growth (KM12 colon) | growth (MCF7 breast) |
| --- | --- | --- | --- | --- | --- | --- | --- | --- |
| CCCNC(=O)Oc1ccc(/C(=C(/C)Cc2ccc(OC)cc2)c2ccc(OCCN3CCCC3)cc2)cc1 | 37% | 82.7% | 65.8% | 77.7% | 48.8% | 62.5% | 78.7% |  |
| COc1cc(N2C(=O)C=CC2=O)ccc1N1C(=O)C=CC1=O | 77.4% | 95.3% | 109% | 85.4% | 107% | 114% | 109% |  |
| O=C(CN1C(=O)NC(c2ccccc2)(c2ccccc2)C1=O)c1ccc(N2CCCC2)cc1 | 81.2% | 66.4% | -4.2% (active) | 70.2% | 66% | 101% | 65.8% |  |
| O=S(=O)(Cc1cccc2c(CS(=O)(=O)c3ccc(Cl)cc3)cccc12)c1ccc(Cl)cc1 | 100% | 105% | 77.7% | 88.5% | 95.5% | 101% | 88.1% |  |
| COc1cc(CCNc2cnc3cc(N)cc(N)c3n2)cc(OC)c1 | 140% | 113% | 115% | 111% | 103% | 139% | 106% |  |
| CCCCCCCCCCCC(=O)OC(C)C(=O)Nc1ccccc1 (centres undefined) | 87.9% | 82% | 106% | 95.1% | 96.5% | 103% | 102% |  |
| CCN(CC)CCOC(=O)c1cccnc1 | 96.6% | 105% | 96.3% | 103% | 98.1% |  | 103% |  |
| CCCCCCCCc1ccc(OCCOCC[N+](C)(C)CC)cc1 (tested in a mixture with another compound) | 23.5% | 45.3% | 15.3% | 46.4% | 54.2% | 34.6% | 18% |  |
| OCCN1CCN(CC/C=C2/c3ccccc3Sc3ccc(C(F)(F)F)cc32)CC1 | 62.5% | 75.2% | 35.2% | 83.5% | 41.5% | 21.4% | 63.4% |  |
| CCCCCCCCCCCCCCCCNC(=S)N/N=C/c1ccc(O)cc1O | 89.6% | 83.5% | 75.2% | 66.7% | 51.8% | 86.9% | 71.8% |  |
| CCC(CCCN1C(=O)c2ccccc2C1=O)Nc1cc(OC)cc2c(C)ccnc12 (centres undefined) | 85.9% | 78.7% | 99.2% | 85.6% | 98% | 69% | 102% |  |
| c1ccc(-c2cn3ccnc3c(-c3ccc4ncn(C5CCCCC5)c4c3)n2)cc1 | -11.1% (active) | 42.9% | 71.3% | 90.9% | 40.5% | 103% | 51% |  |
| COC1NC(Cl)=C(C#N)C(C#N)(C#N)C1(C)C (centres undefined) | 112% | 97% | 124% | 95.9% | 108% | 113% | 111% |  |
| c1ccc(Nc2ccccn2)cc1 | 101% | 98.8% | 112% | 110% | 103% | 114% | 104% |  |
| COC(=O)/C=C1/CCCCC1(C)C(=O)OC (centres undefined) | 110% | 89.8% | 103% | 106% | 95.7% | 119% | 107% |  |
| Cc1c(CN(C)C)cc(C(C)C)cc1C(C)C | 131% | 118% | 111% | 104% | 104% | 104% | 114% |  |
| CCOC(=O)CNS(=O)(=O)CC(=O)c1ccccc1 | 91.9% | 86.4% | 99.7% | 110% | 103% | 92.2% | 108% |  |
| CCOc1ccc(Br)cc1/C=C(\C#N)c1ccc([N+](=O)[O-])cc1 | 66.4% | 96.5% | 85% | 86.6% |  |  | 94.5% | 23.4% |
